SKKanGAS inh: SKKanGAS growth inhibition; S. pyogenes SKKanGAS, kanamycin growth, BacTiter-Glo, 6 h; inhibition, % at 7.5 µM; 300,000 tested, 1.3% active; AID 1662;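 active = mean replicate score, as percent of positive control median, at least 50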;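 also: strain carries kanamycin resistance gene driven by streptokinase promoter and grows in 40 µg/ml kanamycin; loss of luminescence reflects streptokinase promoter inhibition or plain growth inhibition; 0% = median of DMSO wells and 100% = positive control at its reference dose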
PP1 counter: blocks human PP1-alpha phosphatase, a PP5 counter-screen. purified PP1alpha, OMFP fluorescence. inhibition, % at 6.7 µM. P62136. 320,000 tested, 0.9% active;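 active = inhibition above the mean inhibition of all tested compounds plus 3 SD, computed separately for each screening campaign, cut at about 15% in these data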
Target sequence (P62136 whole entry, looked up): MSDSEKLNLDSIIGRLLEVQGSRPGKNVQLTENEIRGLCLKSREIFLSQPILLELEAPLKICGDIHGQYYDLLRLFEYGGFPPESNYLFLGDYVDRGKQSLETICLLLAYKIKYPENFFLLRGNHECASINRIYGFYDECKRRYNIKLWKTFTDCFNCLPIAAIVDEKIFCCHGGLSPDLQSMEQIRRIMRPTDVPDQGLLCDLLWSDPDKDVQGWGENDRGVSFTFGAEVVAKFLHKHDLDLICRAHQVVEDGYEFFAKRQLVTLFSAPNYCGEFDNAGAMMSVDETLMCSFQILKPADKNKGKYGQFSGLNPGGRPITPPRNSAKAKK
CSC inhib: blocks cancer stem cells. cancer stem cell-like cells viability, luminescence. 300,000 tested, 1.1% active. inhibition, % at 7.5 µM. AID 2717; in the data active = inhibition above about 75%; tested in HMLE shEcad cells
PP5 primary: inhibitors of human protein phosphatase 5 (PP5); purified PP5c, OMFP substrate fluorescence; 320,000 tested, 0.18% active; inhibition, % at 6.7 µM;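 active = inhibition above the campaign's mean inhibition across all tested compounds plus 3 SD, cut at about 9.5% in these data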;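 also: 0% = DMSO only and 100% = 100 µM cantharidin control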
Beta cell apopt: blocks beta cell apoptosis. 300,000 tested, 0.8% active. AID 435005. protection from apoptosis, % (test concentration not listed). INS-1E cytokine-induced death, ATP luminescence, 48 h; percent of positive-control rescue, neutral wells zero;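 active = Every replicate reaches about 75%, or at least half do and their mean reaches it too, limit read from the data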;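 also: 0% = cytokine-treated negative control wells and 100% = positive control rescue; higher means more ATP so stronger rescue from cytokine killing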
The depositor's hits bear a star; ? = inconclusive; . = no result shown. Sampled rows, rich in hits. Any-hit rate of the full collection: about 3.1%.

SMILES | SKKanGAS inh | PP1 counter | CSC inhib | PP5 primary | Beta cell apopt
CCC(=O)N1C(C(=O)N2CCCC2)CSC1c1ccc(OC)cc1 (stereo not given) | -1 | -3 | 0 | 3 | -5
Cc1nc(-c2ccccn2)nc(SCC(=O)N2CCOCC2)c1Cl | 1 | -3 | -1 | 3 | -7
C/C(N)=C(/C#N)C(=O)CSc1nc2cc(Cl)ccc2c(=O)n1Cc1ccco1 | 61* | 6 | 31 | 1 | -15
CCCCCc1cc(=O)oc2c(C(CCN3CCCCC3)c3ccc(OC)cc3)c(OC)cc(OC)c12 (stereo not given) | 6 | 6 | 97* | 2 | 47
CCOC(=O)c1nn(-c2ccccc2Cl)c(=O)cc1OCC(=O)Nc1cccc(OC)c1 | 53* | -1 | 5 | 0 | 5
CCOc1ccc(/C(O)=C2/C(=O)C(=O)N(c3ccccn3)C2c2ccc(C)cc2)c(C)c1 (stereo not given) | 40 | 17* | 1 | 1 | -11
O=C(O)C1Nc2c(Cl)cc(Cl)c(Cl)c2C2C=CCC12 (stereo not given) | 7 | 6 | -12 | 3 | -2
CCN(Cc1cc(=O)n2ccsc2n1)Cc1nc2cc(OC)c(OC)cc2c(=O)[nH]1 | 5 | -3 | -12 | -1 | -4
Cc1cccc(N=C2NN=C(c3ccc4c(c3)OCCO4)CS2)c1 | 12 | -4 | 4 | 2 | 5
CCN(CC)S(=O)(=O)c1ccc(Oc2ccc(S(=O)(=O)N(CC)CC)cc2)cc1 | 7 | 1 | 0 | 5 | 113*
COc1cc([N+](=O)[O-])cc(/C=N/NC(=O)c2cc(C)nc3ccccc23)c1O | 106* | 4 | 5 | -1 | -3
N#C/C(=C/c1ccc(N2CCCCCC2)o1)c1ccc(F)cc1 | 65* | -1 | -10 | -1 | 36
COc1cc(-c2c(C#N)c(N)nc3c2c(C)nn3-c2ccc(C)c(C)c2)cc(OC)c1OC | 50* | 3 | 12 | 7 | 14
COc1cc(/C=C2\COC/C(=C\c3cc(OC)c(OC)c(OC)c3)C2=O)cc(OC)c1OC | -6 | . | . | . | .
Cc1nc2sccn2c(=O)c1S(=O)(=O)N1CCN(c2cccc(Cl)c2)CC1 | -3 | -1 | 6 | 2 | 1
COc1ccc2[nH]c(C(=O)N/N=C/c3ccccc3OC)cc2c1 | -4 | 0 | 37 | 4 | 1
Cc1ccc(OCC(O)Cn2c3ccccc3c3ccccc32)cc1 (stereo not given) | -1 | 4 | ? | 3 | 38
COc1cccc(-c2sc3ccc(OC)cc3c2-c2ccc(C(N)=O)cc2)c1 | . | -4 | -16 | 1 | -5
O=C(Nc1cccc([N+](=O)[O-])c1)C1COc2ccccc2O1 (stereo not given) | 5 | -2 | 6 | 0 | 2
Cn1cccc1CC(=O)NNC(=O)Nc1ccc(Cl)cc1 | -10 | -3 | -13 | 1 | -2
C=CCn1c(C)csc1=Nc1ccccc1C | 3 | -1 | . | -2 | 1
CCN(CC)CCNC(=O)c1cc2c(-c3ccc(Cl)cc3)nn(C)c2s1 | 1 | -8 | . | 2 | .
CCCCCc1cc(=O)oc2c(C(CCN(CC)CC)c3ccc(OC)cc3)c(OC)cc(OC)c12 (stereo not given) | 10 | 7 | 13 | 1 | 98*
CC(C)CC(=O)NC(=S)NNC(=O)c1ccc(NC(=O)C2CCCCC2)cc1 | 88* | 5 | -12 | 1 | 30
CCc1nn(C(CC)C(=O)NCc2cccc(OC)c2OC)c(=O)c2cc3occc3n12 (stereo not given) | -1 | -4 | -18 | 3 | 0
SMILES | SKKanGAS inh | PP1 counter | CSC inhib | PP5 primary | Beta cell apopt
Cn1cnc(S(=O)(=O)NCc2ccc(Br)cc2)c1 | -17 | -12 | 8 | -6 | .
Cc1cc(C)c(C)c(OCCCOc2cccc3cccnc23)c1 | 61* | 2 | 28 | 3 | 0
Cc1cc(C)cc(NC(=O)CCN2CCOCC2)c1 | 3 | -4 | -12 | 3 | -1
Cc1ccc(/C=C/C(=O)NC(=S)Nc2ccc(S(=O)(=O)Nc3cc(C)on3)cc2)cc1 | 52* | 4 | -8 | 3 | 3
Cc1cccc(-c2cccc(NC(=O)C3CCCN(C(=O)c4csc(C)n4)C3)c2)c1 (stereo not given) | 4 | -1 | 5 | 2 | 7
O=C(N/N=C/c1ccncc1)c1ccc(NC(=O)c2cccc(Cl)c2)cc1 | 5 | 12 | -5 | 2 | .
CN=C(Nc1cc(Cl)ccc1Cl)SC1CC(=O)N(c2ccc(C(=O)OC)cc2)C1=O (stereo not given) | 52* | 3 | 7 | 6 | 7
COc1ccc(CNC(=O)COC(=O)c2cccs2)cc1 | -3 | 2 | -11 | 2 | -3
CCCOc1cccc(C(=O)Nc2ccc3c(c2)OCCO3)c1 | 9 | -1 | 5 | 1 | .
O=C(NC(=S)Nc1ccccc1O)c1ccc(-c2ccc(Cl)cc2)o1 | 53* | 2 | 26 | 1 | -14
COc1ccc(CNC(=O)c2ccc3ccccc3n2)cc1 | 0 | 17* | -8 | 4 | -19
CCCSc1cc(N2CCCC2)nc(-c2ccccc2)n1 | 52* | 0 | -1 | 0 | -3

Screens as filed in PubChem BioAssay.
